# Bioassay records from PubChem BioAssay.
# RGS16-Gao – modulators of RGS16 binding to Galphao, primary screen, biochemical, human proteins, multiplexed bead flow cytometry; bead-based flow cytometry RGS16-Galphao binding, fluorescence; actives lie on both sides; binding response (% of control), % at 10 µM; hit rate 0.38% among 220,000; AID 1441, 2008; call rule not given here;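 further: Galphao activated by GDP with aluminum fluoride before binding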
# Target sequence (O15492 whole entry, looked up): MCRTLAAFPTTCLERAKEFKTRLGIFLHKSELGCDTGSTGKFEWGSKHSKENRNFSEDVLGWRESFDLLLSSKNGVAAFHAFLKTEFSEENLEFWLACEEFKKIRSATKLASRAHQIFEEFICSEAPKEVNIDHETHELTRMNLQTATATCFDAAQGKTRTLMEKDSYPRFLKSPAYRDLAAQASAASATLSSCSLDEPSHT
# Target sequence (P09471 whole entry, looked up): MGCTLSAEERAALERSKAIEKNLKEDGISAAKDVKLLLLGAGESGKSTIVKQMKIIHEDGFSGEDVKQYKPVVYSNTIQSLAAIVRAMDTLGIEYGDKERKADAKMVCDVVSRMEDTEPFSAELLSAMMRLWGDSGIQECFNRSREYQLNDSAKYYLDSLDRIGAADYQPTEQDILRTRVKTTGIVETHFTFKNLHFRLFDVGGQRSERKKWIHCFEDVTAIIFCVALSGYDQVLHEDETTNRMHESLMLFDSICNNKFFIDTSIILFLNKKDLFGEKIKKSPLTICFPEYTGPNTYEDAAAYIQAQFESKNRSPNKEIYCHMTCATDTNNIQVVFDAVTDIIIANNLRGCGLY
# RGS4-Gao reg – modulators of RGS4 binding to Galphao, primary screen, biochemical, multiplexed bead flow cytometry; Guanine nucleotide-binding protein G(o) subunit alpha (Homo sapiens), P09471; hit rate 0.33% among 220,000; binding response (% of control), % at 10 µM; actives lie on both sides; in the data active means binding response below about 49% or above about 150%; inactive means in between;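 further: fluorescent Galphao activated with aluminum fluoride binding bead-coupled RGS4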
# RGS7-Gao reg – RGS7-Galphao binding modulators, primary screen, biochemical, multiplexed bead flow cytometry; hit rate 0.35% among 220,000; binding response (% of control), % at 10 µM; actives lie on both sides; Guanine nucleotide-binding protein G(o) subunit alpha (Homo sapiens), P09471; in the data active means binding response below about 49% or above about 150%; inconclusive means no clear call, values can overlap the other calls; inactive means in between;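 further: fluorescent Galphao held in activated GDP-AlF4 state binding bead-coupled RGS7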
# GSH bead fluor – compound fluorescence on glutathione beads, profiling panel, artefact control, biophysical, 488/530 nm, flow cytometry; AID 1776, 2009; fluorescence (KMESF) at 10 µM; hit rate 0.25% among 190,000; GSH beads flow cytometry, compound fluorescence 488/530 nm; stronger effect = higher value; in the data active means fluorescence above about 89;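 further: glutathione beads carrying GST-tagged Bcl family fusion proteins plus one bare bead set; values are compound well signal with DMSO vehicle wells as background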
# RGS8-Gao – RGS8-Galphao binding modulators, primary screen, biochemical, multiplexed bead flow cytometry. Guanine nucleotide-binding protein G(o) subunit alpha (Homo sapiens), P09471. actives lie on both sides. response (percent of control binding), % at 10 µM. hit rate 0.34% among 220,000. AID 1423, 2008; in the data active means response below about 60% or above about 140%; inactive means in between;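 further: Galphao activated as the GDP aluminium fluoride complex binding bead-coupled RGS8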
# Avidin fluor – green autofluorescence of compounds with avidin beads – biophysical, 488/530 nm, flow cytometry, artefact control, profiling panel; compound fluorescence 488/530 nm; stronger effect = higher value; fluorescence (KMESF) at 10 µM; hit rate 0.38% among 220,000; in the data active means fluorescence above about 47
# * hit, by the source's call; ? = inconclusive; nt = no result given; [ ] = remark or other dose. A selection: hits, their analogues and other compounds. The true share with any hit is near 1.2%.
SMILES,RGS16-Gao,RGS4-Gao reg,RGS7-Gao reg,GSH bead fluor,RGS8-Gao,Avidin fluor
Cc1ccc(Cl)cc1NC(=O)COC(=O)CC1CC2CCC1C2 (configuration not stated),104,102,105,262*,105,9
Cc1ccc(S(=O)(=O)NCc2ccc(C(=O)NCc3cccnc3)cc2)cc1,119,103,103,8,106,22
CCCCN1C(=O)c2ccc(C(=O)Nc3c(N)n(CCCC)c(=O)n(C)c3=O)cc2C1=O,101,107,103,271*,101,8
Cc1ccc(NCc2nnc(SCC(=O)O)n2Cc2ccccc2)cc1Cl,102,102,104,11,99,10
O=C(Cn1cnc2ccccc21)OCC(=O)N1CCCc2ccccc21,105,104,101,253*,103,7
CC(C)CNC(=O)COC(=O)c1cc(Cl)cc(Cl)c1N,99,93,95,265*,95,7
CCN(CC)CCCN1C(=O)CSC1c1ccc([N+](=O)[O-])cc1 (configuration not stated),114,103,106,14,107,13
CCOC(=O)c1c(-c2cccc3ccccc23)csc1NC(=O)C1C2CCC(O2)C1C(=O)O (configuration not stated),99,98,97,18,99,15
CC(=O)OCC(=O)Nc1ccc(Cl)cc1Cl,113,124,114,231*,112,4
COc1ccc(/C=C(/CC(=O)NCc2ccc(Cl)cc2)c2nc3ccccc3s2)cc1,110,102,102,12,103,14
Cc1nc(CS(=O)(=O)c2ccccn2)sc1C(=O)NNC(=O)c1ccc(Cl)cc1,91,92,?,nt,96,6
Cc1c(Cc2ccc3c(c2)OCO3)sc(NC(=O)c2ccc3ccccc3c2)c1C(N)=O,11*,20*,35*,13,29*,1
N#Cc1nc(COc2ccc(-c3ccccc3)cc2)oc1NCCCN1CCOCC1,105,110,96,12,96,233*
CC1CC2(CCCCC2)N2C(=O)C(=O)c3cccc1c32 (configuration not stated),28,41*,29*,12,43*,3
CSc1ccc(Cl)c(C(=O)NCc2ccco2)c1,60,95,103,250*,98,3
CCc1ccccc1NC(=O)Cn1cccc1C1=NC(c2ccccc2)CO1 (configuration not stated),110,106,127,21,102,51*
CC(C)OC(=O)CSc1nc(Cc2ccccc2)nc2ccccc12,116,108,109,12,109,13
Cc1c(C(=O)OC2CCCCC2)[nH]c2c1C(=O)CC(C)(C)C2,103,100,102,13,101,48*
CCn1c(SCC(=O)N/N=C/c2ccccc2OCC(=O)O)nnc1-c1ccc(C)cc1,102,102,?,nt,102,8
Cc1ccc(/C=C2\CCC3=C2OC(N)=C(C#N)C3c2ccc(C)cc2)cc1 (configuration not stated),118,117,117,40,105,66*
COc1ccc(NC(=O)c2coc3ccccc23)cc1OC,99,97,98,259*,97,6
CCSC1=N/C(=C\C=C2/Oc3ccccc3N2CC)C(=O)S1,99,96,?,nt,100,8
CCNC(=S)N(Cc1ccco1)Cc1cc2cc(OCC)ccc2[nH]c1=O,98,98,97,11,98,10
COc1ccc(C)cc1NC(=O)Nc1ccccc1,98,104,104,57,101,13
O=C(N/N=C/c1ccc(N2CCOCC2)cc1)C1COc2ccccc2O1 (configuration not stated),96,97,?,14,100,7
SMILES,RGS16-Gao,RGS4-Gao reg,RGS7-Gao reg,GSH bead fluor,RGS8-Gao,Avidin fluor
CCCn1c(N2CCN(C)CC2)nc2c1c(=O)[nH]c(=O)n2C,99,106,101,19,102,11
Cc1ccc(-c2ccc(OCC(=O)N3CCOCC3)cc2)cc1,103,101,104,31,106,16
CN1/C(=C\C=C2/C(=O)Oc3ccccc3C2=O)C(C)(C)c2ccccc21,133,135,142,68,103,90*
COc1ccccc1NC(=O)N1CCCC1C(=O)NC12CC3CC(CC(C3)C1)C2 (configuration not stated),104,101,105,280*,101,8
C=CCn1c(SCC(=O)c2ccc(O)c(O)c2)nnc1-c1ccccc1OC,53,57,55,247*,68,4
CSCCC(NC(N)=O)C(=O)NCc1cccc(Cl)c1 (configuration not stated),126,109,105,6,109,7
CCCCCCc1cc2cc(-c3nnc(-c4cc(OC)c(OC)c(OC)c4)o3)c(=O)oc2cc1O,98,100,99,113*,98,7
COc1ccc(-n2c(=O)c3c4c(sc3n3c(=S)[nH]nc23)COC(C(C)C)C4)cc1 (configuration not stated),92,89,?,nt,94,5
CC(=O)N1CCC2(CC1)C(C#N)=C(N)OC1=C2C(=O)CC(C)(C)C1,103,103,109,12,99,51*
CCn1c(N)c(C(=O)NC)sc1=S,44,99,126,87*,69,8
Cc1ccc(CC23CN4CCN(CC(C4)C2O)C3)c(C)c1 (configuration not stated),101,103,121,22,97,69*
O=C(Nc1ccc(Cl)c(C(F)(F)F)c1)C(=O)N1CCCCC1,46,97,95,10,85,5
CC(C)(C)SCCNS(=O)(=O)c1ccc2ccccc2c1,104,101,99,31,100,9
CCc1ccc(S(=O)(=O)/N=C2\C=CC(=O)c3ccccc32)cc1,78,93,89,10,87,11
COc1ccc(C(=O)NC(CC(=O)O)c2cc([N+](=O)[O-])ccc2Cl)c(SC)c1 (configuration not stated),109,110,102,11,107,6
O=C(COC(=O)c1ccc2c(c1)OCO2)NCc1ccc2c(c1)OCO2,126,124,113,14,103,7
Cc1cccc(Nc2cnn(C34CC5CC(CC(CC(=O)O)(C5)C3)C4)c(=O)c2Cl)c1,103,102,101,30,105,6
O=C(Cn1cnc2ccccc21)OCC(=O)N1CCc2ccccc2C1,122,142,141,11,119,52*
O=C(CN1CCOCC1)N1CCN(S(=O)(=O)c2ccccc2)C1c1ccccc1 (configuration not stated),99,101,105,14,99,59*
CC[n+]1c(/C=C2/C=C(C)CC(C)(C)C2)sc2ccc(OC)cc21,284,181*[activator],163*[activator],30,115,95*
Cc1ccc(Cl)cc1NC(=O)COC(=O)C1CC1,57,103,99,12,90,16
O=C(CCN1CCN(c2ccccc2)CC1)N/N=C/c1ccccc1OC(F)F,100,99,?,8,98,12
